The values that follow come from PubChem BioAssay (NCATS).

Experiment [1] concerns the target Cytochrome P450 3A4 (Homo sapiens) (UniProt P08684). Description: qHTS Assay for Inhibitors and Substrates of Cytochrome P450 3A4 (AID 884). Also: potency is read from the fitted curve at half-maximal effect; nearly all actives have a fitted effect of over 50% in size. In outline:
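Luminescent readout of luciferin produced by CYP3A4 (20 nM) dealkylation of Luciferin-PPXE, 25 uM (its KM). NADPH-driven reaction ran 60 min at RT after 10 min compound preincubation; data scaled to 57 uM ketoconazole as 100% inhibition.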
On the technique in general: Quantitative high-throughput screening tests each substance at several concentrations.

The nature of experiment [2]: Confirmation and Secondary Assay for Modulators of Hemoglobin Beta Chain Splicing at IVS2 654 locus (AID 910).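 Also: HeLa cells stably carrying EGFP split by mutant beta-globin IVS2-654 intron; per-well total GFP intensity by laser scanning cytometry after 2-day treatment; % of control where 0% means no effect.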 The method, boiled down: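 Readout: per-well total peak green fluorescence (488 nm ex, 500–520 nm em) from objects 5–250 µm, reflecting correct splicing of an EGFP-654 reporter. Compounds were applied for 2 days at 37 °C to overnight-plated HeLa EGFP-654 cells; controls were DMSO and 500 nM IVS2-654 PNA.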

Experiment [3] can be described thus: Confirmation and Secondary Assay for Modulators of Hemoglobin Beta Chain Splicing at IVS2 705 locus (AID 930).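 Also: HeLa cells stably expressing the EGFP-705 splicing reporter; GFP fluorescence per well restored by corrected splicing of the IVS2-705 intron in EGFP; series mostly up to about 46 µM; % of control where 0% means no effect.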 The method, boiled down: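 Secondary splice-site specificity test uses HeLa expressing CMV-driven EGFP interrupted by IVS2-705; cells were treated 2 days at 37C with 500 nM antisense PNA as positive control.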
Experiment [4] addresses Rap guanine nucleotide exchange factor 3 (Homo sapiens) (UniProt O95398). Put plainly: Confirmatory qHTS for antagonist of cAMP-regulated guanine nucleotide exchange factor 3 (EPAC1) (AID 1645880). Also: nearly all actives have a fitted effect of over 55% in size. Also: potency is read from the fitted curve at half-maximal effect. The method, boiled down: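 Released BODIPY-GDP fluoresces less than Rap1-bound BODIPY-GDP; the signal is followed at 480/540 nm at 5-min intervals over 30 min, after 5 min at room temperature. Reactions contain 100 nM EPAC1, 250 nM RAP1B-BODIPY-GDP and 50 uM GDP; results are normalized to ATA and DMSO.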

Experiment [5] has the same target. Put plainly: Confirmatory qHTS for agonist of cAMP-regulated guanine nucleotide exchange factor 3 (EPAC1) (AID 1645881). Also: nearly all actives have a fitted effect of over 75% in size. Also: potency is read from the fitted curve at half-maximal effect.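 As to activation: EPAC1 catalysed release of BODIPY-GDP from Rap1B seen as fluorescence loss; 100% = effect of cAMP agonist control.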
The target in experiment [6] is Rap guanine nucleotide exchange factor 4 (Homo sapiens) (UniProt Q8WZA2). Put plainly: Confirmatory qHTS for agonist of cAMP-regulated guanine nucleotide exchange factor 4 (EPAC2) (AID 1645884).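 Also: nucleotide exchange releases bodipy-GDP from Rap1 and this lowers its fluorescence; nearly all actives have a fitted effect of over 65% in size.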 Also: potency is read from the fitted curve at half-maximal effect. As to activation: % is scaled to controls: 0 for no effect and ±100 for the full control effect.
Chain of Rap guanine nucleotide exchange factor 4 (Homo sapiens) (Q8WZA2 whole entry, looked up): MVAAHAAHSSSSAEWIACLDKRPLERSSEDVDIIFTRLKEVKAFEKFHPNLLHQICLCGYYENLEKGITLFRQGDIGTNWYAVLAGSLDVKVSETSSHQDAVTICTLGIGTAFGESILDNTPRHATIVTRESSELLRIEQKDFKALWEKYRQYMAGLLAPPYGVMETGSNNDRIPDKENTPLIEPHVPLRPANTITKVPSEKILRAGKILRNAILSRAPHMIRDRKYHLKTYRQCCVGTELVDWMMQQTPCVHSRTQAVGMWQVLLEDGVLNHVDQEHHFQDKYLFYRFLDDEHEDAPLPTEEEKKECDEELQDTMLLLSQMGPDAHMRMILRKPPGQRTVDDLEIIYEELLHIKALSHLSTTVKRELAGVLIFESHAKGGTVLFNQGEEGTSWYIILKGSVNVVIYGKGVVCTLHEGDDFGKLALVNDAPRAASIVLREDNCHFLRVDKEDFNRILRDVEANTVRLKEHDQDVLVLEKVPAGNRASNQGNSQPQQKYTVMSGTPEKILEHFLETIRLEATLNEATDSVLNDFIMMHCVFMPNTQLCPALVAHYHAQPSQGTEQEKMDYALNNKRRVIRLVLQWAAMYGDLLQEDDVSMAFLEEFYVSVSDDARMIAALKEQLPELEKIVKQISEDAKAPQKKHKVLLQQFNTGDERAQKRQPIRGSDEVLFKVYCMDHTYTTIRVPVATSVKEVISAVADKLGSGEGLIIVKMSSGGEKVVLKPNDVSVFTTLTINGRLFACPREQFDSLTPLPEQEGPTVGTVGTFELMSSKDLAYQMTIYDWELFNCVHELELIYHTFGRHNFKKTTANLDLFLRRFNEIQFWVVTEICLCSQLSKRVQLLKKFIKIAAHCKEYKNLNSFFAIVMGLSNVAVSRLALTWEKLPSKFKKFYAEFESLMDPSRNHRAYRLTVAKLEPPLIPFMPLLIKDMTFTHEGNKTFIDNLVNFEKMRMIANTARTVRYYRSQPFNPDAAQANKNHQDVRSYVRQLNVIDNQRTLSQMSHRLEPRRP
Experiment [7] has as its target Rap guanine nucleotide exchange factor 3 (Homo sapiens) (UniProt O95398). Description: Counterscreen qHTS for antagonist of cAMP-regulated guanine nucleotide exchange factor 3 (EPAC1) (AID 1645888). Also: % of control where 0% means no effect. The method, boiled down: (§1)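 Rap1B-BODIPY-GDP 250 nM + GDP 50 uM; cpds 7-pt, final 9.74 nM–152 uM (activator mode) or from 7.32 nM upwards (inhibitor mode); RT; FI 480/540 nm at 5 and 30 min, then ± cAMP, reread.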
Background: The purpose of a counterscreen is to sort out artefacts and off-target activity.

Experiment [8] has the same target. Description: Counterscreen qHTS for agonist of cAMP-regulated guanine nucleotide exchange factor 3 (EPAC1) (AID 1645889). Also: nearly all actives have a fitted effect of over 40% in size. Also: potency is read from the fitted curve at half-maximal effect. As to activation: % of control where 0% means no effect. In outline:
as §1

The target in experiment [9] is Rap guanine nucleotide exchange factor 4 (Homo sapiens) (UniProt Q8WZA2). Description: Confirmatory qHTS for antagonist of cAMP-regulated guanine nucleotide exchange factor 4 (EPAC2) (AID 1645885). Also: % is scaled to controls: 0 for no effect and ±100 for the full control effect; nearly all actives have a fitted effect of over 25% in size.

Molecules are shown by their SMILES. Values without a mark were called inactive. Records with an inconclusive call do not appear. The source made the active and inactive calls. Calls follow the shape of the dose curve; as a rule, active = well fitted curve in the direction sought with a large enough effect; inconclusive = small, poorly fitted or top-dose-only effect, or another doubt; inactive = no such curve, though single readings can be large; an effect the other way counts as inactive or inconclusive.

Chain of Rap guanine nucleotide exchange factor 3 (Homo sapiens) (O95398 whole entry, looked up): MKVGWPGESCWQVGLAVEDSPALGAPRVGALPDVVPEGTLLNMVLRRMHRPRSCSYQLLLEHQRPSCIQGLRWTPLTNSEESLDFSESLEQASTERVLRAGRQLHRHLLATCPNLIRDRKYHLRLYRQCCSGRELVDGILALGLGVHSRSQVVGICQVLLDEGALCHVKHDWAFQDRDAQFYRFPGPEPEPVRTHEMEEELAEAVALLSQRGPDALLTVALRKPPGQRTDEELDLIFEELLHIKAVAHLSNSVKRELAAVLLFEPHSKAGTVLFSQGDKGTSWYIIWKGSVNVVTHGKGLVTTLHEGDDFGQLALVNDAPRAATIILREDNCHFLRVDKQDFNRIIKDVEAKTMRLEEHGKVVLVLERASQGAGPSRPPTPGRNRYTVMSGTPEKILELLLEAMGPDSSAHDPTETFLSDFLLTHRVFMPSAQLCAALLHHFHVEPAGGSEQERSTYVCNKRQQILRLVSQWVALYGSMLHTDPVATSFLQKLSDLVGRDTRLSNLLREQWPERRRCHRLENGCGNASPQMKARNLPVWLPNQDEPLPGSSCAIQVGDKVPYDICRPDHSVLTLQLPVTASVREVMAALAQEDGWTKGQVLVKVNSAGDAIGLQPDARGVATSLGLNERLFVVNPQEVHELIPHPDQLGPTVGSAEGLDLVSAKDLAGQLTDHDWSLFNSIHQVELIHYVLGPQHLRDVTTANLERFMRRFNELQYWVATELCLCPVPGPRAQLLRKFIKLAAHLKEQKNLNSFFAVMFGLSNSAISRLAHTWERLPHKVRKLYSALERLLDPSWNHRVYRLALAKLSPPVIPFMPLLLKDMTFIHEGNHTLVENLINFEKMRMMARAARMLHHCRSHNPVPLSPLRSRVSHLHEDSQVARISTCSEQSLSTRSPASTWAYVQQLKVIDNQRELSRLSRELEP
Chain of Cytochrome P450 3A4 (Homo sapiens) (P08684 whole entry, looked up): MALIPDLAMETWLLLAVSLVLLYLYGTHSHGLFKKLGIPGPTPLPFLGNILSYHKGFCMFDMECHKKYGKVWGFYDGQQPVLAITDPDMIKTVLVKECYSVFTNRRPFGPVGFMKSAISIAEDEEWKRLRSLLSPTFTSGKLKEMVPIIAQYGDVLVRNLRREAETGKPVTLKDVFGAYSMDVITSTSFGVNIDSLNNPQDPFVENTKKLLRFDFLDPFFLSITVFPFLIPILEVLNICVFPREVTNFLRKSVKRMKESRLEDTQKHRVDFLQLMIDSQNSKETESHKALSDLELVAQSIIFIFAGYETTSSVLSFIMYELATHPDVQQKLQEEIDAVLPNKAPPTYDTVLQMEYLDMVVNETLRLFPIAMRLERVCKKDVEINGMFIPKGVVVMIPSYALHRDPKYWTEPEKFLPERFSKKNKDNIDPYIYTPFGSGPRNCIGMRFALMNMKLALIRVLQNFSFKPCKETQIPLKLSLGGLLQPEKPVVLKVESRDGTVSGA

Turning to `CCCCCC1C(=O)O[C@H](C)[C@@H](NC(=O)c2cccc(NC=O)c2O)C(=O)OC(C)C1OC(=O)CC(C)C` (some centres undefined), the Potency in experiment [1] was 7.94 µM (active). Also, the Potency entry in experiment [2], in [3], in experiment [4], in experiment [5] and in experiment [6] was “inactive” in each case.

Regarding `COC(=O)C1C2c3ccccc3C(c3ccccc32)C1(C)C(=O)OC` (centres undefined), the Potency entry in [4] and in experiment [5] was “inactive” in each case. Moreover, in experiment [6], the activation is 9.42% [at 17.1 µM, percent relative to cAMP agonist control]. Further, the activity change, negative = inhibition in [7] was 4.93% [at 30.8 µM].

For the molecule `Cc1cc(C=C(C#N)C#N)ccc1N1CCCC1`, the Potency entry in experiment [4] is “inactive”. For the same molecule, the Potency in experiment [5] is 100 µM (active); in [6], 112 µM (active); in experiment [8], 28.2 µM (active). Further, the call in experiment [7] was inactive.

`CCOC(=O)C1CCCN(c2ccc([N+](=O)[O-])c3nonc23)C1` (centres undefined): the Potency result in experiment [4] and in experiment [9] was “inactive” each time. Also, the figures for the Potency in [5], in experiment [6] and in experiment [8] were 112 µM (active), 100 µM (active) and 39.8 µM (active), respectively.

`COc1ccc(CN2C(=O)NC(=O)/C(=C/c3ccc([N+](=O)[O-])s3)C2=O)cc1`: the Potency in experiment [4] was 9.53 µM (active). Also, the Potency entry in [5] and in experiment [6] was “inactive” in each case. Besides, the molecule was classed as inactive in experiment [7].

For `CC(C)C/C(=N/O)c1cn(C)c2ccccc12`, the Potency result in [4], in [5], in experiment [6] and in [8] was “inactive” in each case. Moreover, the molecule was called inactive in experiment [7].
